Compound activity as filed in PubChem.
This is a sample that favours compounds with a hit; in the whole collection about 10% have one here.
NPR1 antag: Natriuretic polypeptide receptor (hNpr1) antagonism - Primary qHTS; Atrial natriuretic peptide receptor 1 (Homo sapiens), P16066; HEK293 hNpr1 GloSensor cGMP, ANP-stimulated luminescence; Potency, µM (doses to about 46.3 µM), actives largely listed as inhibitors; 76,000 compounds, 1.6% hits; AID 1347048, 2019; calls by dose curve; also: nearly all actives have a fitted effect of over 60% in size
Target sequence (P16066 whole entry, looked up): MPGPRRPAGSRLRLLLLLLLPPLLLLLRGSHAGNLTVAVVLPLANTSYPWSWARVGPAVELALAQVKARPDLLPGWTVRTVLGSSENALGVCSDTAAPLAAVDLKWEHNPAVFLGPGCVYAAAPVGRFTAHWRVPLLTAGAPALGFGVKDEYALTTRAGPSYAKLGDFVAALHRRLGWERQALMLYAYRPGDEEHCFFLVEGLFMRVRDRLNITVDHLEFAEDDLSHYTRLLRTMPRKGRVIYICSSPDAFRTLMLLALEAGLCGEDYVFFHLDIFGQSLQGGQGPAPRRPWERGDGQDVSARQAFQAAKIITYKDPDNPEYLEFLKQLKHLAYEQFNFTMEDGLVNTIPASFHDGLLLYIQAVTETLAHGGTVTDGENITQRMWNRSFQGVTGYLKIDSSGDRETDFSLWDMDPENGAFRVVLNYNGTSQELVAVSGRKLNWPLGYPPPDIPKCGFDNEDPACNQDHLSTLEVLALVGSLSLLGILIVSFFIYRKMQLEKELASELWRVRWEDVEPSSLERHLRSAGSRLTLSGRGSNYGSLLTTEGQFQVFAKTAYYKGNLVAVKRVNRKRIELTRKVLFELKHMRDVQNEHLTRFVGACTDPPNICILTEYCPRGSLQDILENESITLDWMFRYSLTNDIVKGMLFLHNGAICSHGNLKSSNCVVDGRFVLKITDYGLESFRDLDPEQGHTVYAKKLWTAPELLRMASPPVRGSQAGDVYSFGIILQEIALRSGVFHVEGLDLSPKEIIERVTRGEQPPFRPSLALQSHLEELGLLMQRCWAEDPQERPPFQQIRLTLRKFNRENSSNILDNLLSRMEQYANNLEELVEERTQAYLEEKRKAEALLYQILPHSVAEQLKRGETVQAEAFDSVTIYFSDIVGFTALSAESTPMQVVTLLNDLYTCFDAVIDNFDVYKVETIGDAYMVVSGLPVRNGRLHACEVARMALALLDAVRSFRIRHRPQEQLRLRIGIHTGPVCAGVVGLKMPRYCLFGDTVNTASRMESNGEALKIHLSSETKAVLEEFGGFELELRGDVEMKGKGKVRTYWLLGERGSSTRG
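Compound pre-incubated 30 min at room temperature on GloSensor-loaded HEK293 cells stably carrying hNpr1 and the pGS-40F cGMP biosensor. Stimulation uses hNppA at 0.1 nM final; luminescence is taken at baseline and 20 min post-agonist.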
HEK cytotox: Cytotoxic Profiling in HEK 293 Cell Line of Diverse Libraries Using Quantitative High-Throughput Screening. HEK 293 viability, ATP luminescence (CellTiter-Glo), 48-72 h. Potency, µM (doses to about 115 µM), hits mostly inhibitors. AID 1345083, 2018. 94,000 compounds, 6.6% hits; also: nearly all actives have a fitted effect of over 60% in size
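Cytotoxicity was scored by loss of ATP-coupled luminescence (CellTiter-Glo) in HEK 293 cells. Compound treatment ran 48 or 72 hr at 37 degree Celsius, 5% CO2, 95% humidity.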
3T3 cytotox: Cytotoxic Profiling in NIH 3T3 Cell Line of Diverse Libraries Using Quantitative High-Throughput Screening; NIH 3T3 viability, CellTiter-Glo ATP luminescence, 48-72 h; Potency, µM (titrated, usually from 96.7 µM), most hits filed as inhibitors; 94,000 compounds, 4.3% hits; also: nearly all actives have a fitted effect of over 55% in size
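First NIH 3T3 cells are plated at 400 cells/well; next compound is pinned in; then plates incubate 48 or 72 hr at 37 °C; finally CellTiter-Glo is added and luminescence read after 10 min.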
FLuc inh: Firefly luciferase inhibition profiling of diverse chemical library using quantitative high-throughput screening. purified P. pyralis luciferase, luminescence, biochemical. 76,000 compounds, 2.5% hits. Luciferin 4-monooxygenase (Photinus pyralis), P08659. AID 1347043, 2019. Potency, µM (titrated, usually from 115 µM), usual class: inhibitors; also: nearly all actives have a fitted effect of over 65% in size
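Cell-free enzyme assay, 10nM P. pyralis luciferase, luciferin and ATP each at 10uM. Inhibition profiled over a 6-point titration, read as luminescence.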
GPT2 inhibitor: Primary qHTS assay for inhibitors of Glutamate pyruvate transaminase 2 (GPT2). Potency, µM (series often up to 57.7 µM), hits mostly inhibitors. Recombinant GPT2, coupled pyruvate oxidase/HRP Amplex Red fluorescence. 100,000 compounds, 0.25% hits; also: nearly all actives have a fitted effect of over 60% in size
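Fluorescence of coupled pyruvate oxidase/HRP/Amplex Red system (50uM Amplex, 30 min, dark) reports pyruvate formed by GPT2. Enzyme reaction: 10ng/uL GPT2, 2mM L-alanine, 250uM a-KG, 30 min room temperature, pH 7.5; 50uM AOA control.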
Hits are given with their value; n = inactive; u = inconclusive; x = no result shown; [ ] = dose if it differs, or a comment. Unless noted, calls follow the shape of the dose curve; as a rule, active = well fitted curve in the direction sought with a large enough effect; inconclusive = small, poorly fitted or top-dose-only effect, or another doubt; inactive = no such curve, though single readings can be large; an effect the other way counts as inactive or inconclusive.

SMILES	NPR1 antag	HEK cytotox	3T3 cytotox	FLuc inh	GPT2 inhibitor
CC(C)CC(=O)N1CCC(N2C(=O)C3(CCCC3)C2c2ccccc2)CC1 (stereo not given)	n	u	44.7µM	n	n
CCn1ncc(N2CCCC(CC(=O)Nc3cc(OC)cc(OC)c3)C2)cc1=O (stereo not given)	n	n	40µM	n	n
NCc1cccc(-c2cccc(C(F)(F)F)c2)c1	x	u	79µM	x	n
O=C1NC2(CN([S+](=O)([O-])c3ccsc3)C2)Oc2ccccc21	n	u	u	n	n
COc1ccc(CN2CCNc3cc(Nc4cccnc4)ncc3C2)cc1O	n	u	u	n	n
COCc1ccc2c(c1)c(OC(C)(C)C(=O)NCc1cnccn1)nn2Cc1ccccc1	n	u	39.8µM	n	n
O=c1n(-c2ccc(Cl)cc2)nc2n1CCN(Cc1ccc(C(F)(F)F)cc1)C2	x	u	u	x	n
COc1ccc(C2Cn3cnc(C(=O)N4CCC(C(=O)NCC5CCCO5)CC4)c3CO2)cc1 (stereo not given)	n	n	n	n	n
Cc1nc(-c2ccc(F)cc2)n(CC(=O)Nc2ccc(F)c(Cl)c2)c(=O)c1CCO	n	35µM	u	n	n
CC(C)NC(=O)CN1C(=O)C(c2ccccc2)=NC12CCCCC2	n	n	n	n	n
Cc1cccc(-c2cccc(CN3CCC(N[S+](=O)([O-])c4ccccc4)CC3)c2)c1	x	28µM	25µM	x	n
COc1ccc(CC2(CO)CCN(c3nccc(N)n3)CC2)cc1	n	u	n	n	n
Cc1cc(=O)n(CC(=O)Nc2ccc(C)c(Cl)c2)c(N2CCC(C)CC2)n1	u	31.6µM	u	n	n
COc1cccc(-c2ccc(CN3CCCC(NC(=O)c4ccc(C(F)(F)F)cc4)C3)cc2)c1 (stereo not given)	x	n	n	x	n
Cc1ccc(-c2cc3c(ccn3Cc3cccnc3)c(C3=CCOCC3)n2)cn1	n	44.7µM	u	n	n
COc1cc(F)cc(-c2ccc(COc3ccc4c(cnn4CCC(=O)O)c3)cc2)c1	n	u	u	u	n
O=C(NCc1ccc(Cl)cc1)C1CCN(c2nccc(Nc3ccccc3F)n2)CC1	x	18µM	28µM	x	n
COc1ccc(Nc2ccnc(N3CCC(N[S+](=O)([O-])c4ccccc4)CC3)n2)cc1	x	u	u	x	n
O=C(N[C@@H]1CCNC[C@H]1O)c1cccc(-c2ccc(OC(F)(F)F)cc2)c1	n	u	18µM	n	n
Cc1nc(-c2c3n(c(=O)n(Cc4ccc(F)c(F)c4)c2=O)CCCCC3)no1	n	n	n	n	n
O=C(CC1CCCN(c2cnn(CC3CC3)c(=O)c2)C1)NCc1cccc(F)c1 (stereo not given)	n	u	u	n	n
COC[C@@H]1CN(S(=O)(=O)C(C)C)C[C@H]1c1ccncc1	n	n	n	n	n
O=C1CC2(CCN(C(=O)c3ccccc3)CC2)Oc2ccccc21	n	u	u	n	n
COc1ccc(-c2cc3c(=O)n(CCNC(=O)c4ccoc4)ccn3n2)cc1	n	22µM	n	u	n
Cc1cc(C)n(CC(=O)N2CCN(Cc3ccccc3)CC(O)C2)c(=O)n1 (stereo not given)	n	n	n	n	u
SMILES	NPR1 antag	HEK cytotox	3T3 cytotox	FLuc inh	GPT2 inhibitor
COc1ncccc1-c1nc(-c2c(C)noc2C)cc2c1cc(-c1ccccc1)n2C	n	28µM	25µM	n	n
CCN(CC1CCOCC1)C(=O)C1(Oc2ccc(C)cc2)CCNCC1	n	n	n	n	n[11.5 µM]
COCCNC(=O)C1(C)CN(C)Cc2ccc(Nc3ccccc3)nc21 (stereo not given)	n	u	n	n	n
COc1ccc(NC(=O)c2ccc3c(c2)N(S(C)(=O)=O)CC3)cc1Cl	u	u	n	1µM	u
Cc1ccc(-c2ccc3nnc(CNC(=O)c4cc(Cl)ccc4F)n3n2)cc1	n	u	u	n	n
CC(C)CN1C(=O)COC[C@@H]1[C@H](O)c1ccc(NC(=O)c2ccc(F)cc2)cc1	n	n	n	u	n
COCCCNC(=O)c1cn2cc(-c3ccccc3)sc2n1	x	u	u	x	n
O=C(Cn1nc2c(cc1=O)CCCC2)N1CCN(Cc2ccccc2Cl)CC1	n	u	28.2µM	n	n
CS(=O)(=O)N1CCCC1c1noc(CCC(=O)N2CCC(N3CCCCC3)CC2)n1 (stereo not given)	n	n	n	n	n
CC(C)CCNC(=O)c1cnc2c(c1)N([S+](=O)([O-])c1cccnc1)CCC2	n	n	u	n	n
Cc1nc(CN2C[C@H](C(=O)Nc3cccc(F)c3)C[C@@H]2c2ccc(F)cc2)cs1	n	40µM	40µM	n	u
NCc1ccc(-c2cc(C(F)(F)F)ccc2Cl)cc1	x	28µM	25µM	x	n
COc1ccc(CN[C@H]2[C@H](O)[C@@H](N3CCCCC3)[C@@H]3OC[C@H]2O3)cc1	n	n	n	n	n
O=C1COc2ccc(-c3ccc(F)cc3)nc2CN1Cc1ccccc1F	n	100µM	u	n	n
COCCc1noc(-c2ccccc2OC2CN(C(=O)c3ccncc3)C2)n1	n	n	n	n	n
CNC(=O)[C@@H]1C[C@H]2CN(Cc3ccc(OC)cc3)C(=O)c3cccc(c32)N1C(=O)c1cccs1	x	u	n	x	n
CC(C)n1nc(OC(C)(C)C(=O)Nc2cccnc2)c2cc(CN3CCOCC3)ccc21	n	n	28µM	n	n
CC(C)c1ccc(C(=O)N2CCc3[nH]nc(C(=O)NCCCc4ccccc4)c3C2)cc1	n	n	n	n	n
O=C(Nc1cccc(F)c1)C1CN(C2CCCCC2)C(=O)N1 (stereo not given)	x	u	u	x	n
Cn1ncc2c(C(=O)NCc3ccccc3)cc(-c3cccnc3)nc21	x	40µM	u	x	n
COc1ccc(CN2Cc3[nH]nc(-c4ccc(N5CCN(C)CC5)cc4)c3CC2=O)cc1	n	45µM	79µM	n	n
Cc1ccc(-c2nc(C(=O)NCc3cccc(C)c3)no2)cc1	n	79.4µM	u	u	n
CN1CCC(Cn2ccc3c(N4CCOCC4)nc(-c4cccc(C(N)=O)c4)cc32)CC1	n	u	100µM	n	n
Cn1cc(-c2cnc(Nc3ccncc3)c3c2CCO3)cn1	n	u	89.1µM	n	n
